“And” between values parts separate entries of the source, which are not always exact repeats. Identical values can stand only once. Hit rate of the full screen: of about 2,000 compounds, about 25 (1%) were called active.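 How the source made its calls: active means log2 luciferase ratio at or below -0.5849, meaning signal at two thirds of solvent-only control or lower; inactive means the rest.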 This excerpt belongs to a sample that is enriched for actives.
Assay: inhibitors of EIF4E gene expression, primary screen, cell-based, HT1080, luciferase reporter (AID 1224817);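 further: luciferase reports endogenous eIF4E expression since it is co-expressed from the native EIF4E locus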
Conditions: HT1080 EIF4E-luc2 knock-in reporter, 16 h, at 2.5 µM, stronger effect = lower value

**Q.** For CC1CCC2(O)C3(C)CC4(O)OC2(C1O)C1(O)C3(O)C(OC(=O)c2ccc[nH]2)C(O)(C(C)C)C41C (stereo not given), which log2 luciferase activity ratio is on record?
**A.** -0.662 (active) and 0.224 (inactive)

**Q.** For O=C(c1ccccc1)C1C(c2ccccc2[N+](=O)[O-])N1C1CCCCC1 (stereo not given), which log2 luciferase activity ratio is on record?
**A.** -0.136 (inactive)

**Q.** Which log2 luciferase activity ratio does the source give for Oc1c(Cl)c(Cl)c(Cl)c(Cl)c1Cl here?
**A.** 0.387 (inactive)

**Q.** Which log2 luciferase activity ratio does the source give for CC(=N\O)/C(C)=N/O.CC(=N\O)/C(C)=N/O.CC(=N\O)/C(C)=N/O.CC(=N\O)/C(C)=N/O.[Cu].[Cu] here?
**A.** 0.204 (inactive)

**Q.** For COc1cc(CCN)c(OC)c(OC)c1, which log2 luciferase activity ratio is on record?
**A.** -0.289 (inactive)

**Q.** For CC1=CC23C(COC(=O)C24CO4)C(C(=O)O)=CC3C1C (stereo not given), which log2 luciferase activity ratio is on record?
**A.** -0.125 (inactive)

**Q.** With CC1=C2C(=O)[C@H]3[C@@H](CC=C4C[C@@H](O)CC[C@@]43C)[C@@H]2CC[C@]12O[C@@H]1C[C@H](C)CN[C@H]1[C@H]2C as the compound, how does the log2 luciferase activity ratio read?
**A.** 0.0474 (inactive)

**Q.** With CC(Cc1ccc(Cl)cc1Cl)NO (stereo not given) as the compound, how does the log2 luciferase activity ratio read?
**A.** 0.563 (inactive)

**Q.** With COC1C(O)C(C)OC(OC2C(Oc3cccc4c(O)c5c(=O)oc6ccc(C)c7c(=O)oc(c34)c5c67)OC(C)C(O)C2O)C1O (stereo not given) as the compound, how does the log2 luciferase activity ratio read?
**A.** -0.702 (active) and -0.391 (inactive)

**Q.** Which log2 luciferase activity ratio does the source give for NC(CSC1c2ccccc2-c2ccccc21)C(=O)O (stereo not given) here?
**A.** -0.0184 (inactive)

**Q.** With CC(=O)c1c(O)c(C)c(O)c(Cc2c(O)c3c(c(C(=O)/C=C/c4ccccc4)c2O)OC(C)(C)C=C3)c1O as the compound, how does the log2 luciferase activity ratio read?
**A.** -1.16 (active)

**Q.** For O=C(Nc1ccc([As](=O)(O)O)cc1)Nc1cccc(Cl)c1Cl, which log2 luciferase activity ratio is on record?
**A.** 0.175 (inactive)

**Q.** For CC(=O)O[C@@H]1[C@@H](O)C2=C3[C@]4(C)[C@@H]1C(C)(C)C(=O)C[C@@H]4[C@]3(O)[C@H](OC(C)=O)[C@@]1(C[C@@H]1C)C2=O, which log2 luciferase activity ratio is on record?
**A.** -0.11 (inactive)

**Q.** For COc1cc2c(cc1OC)C13CCN4C=C5CCOC6CC(=O)N2C1C6C5CC43 (stereo not given), which log2 luciferase activity ratio is on record?
**A.** 0.124 (inactive) and 0.181 (inactive)

**Q.** With C[C@]12CC[C@H]3[C@@H](CCC4=CC(=O)CC[C@@H]43)[C@@H]1CC[C@@H]2OC1(O)C(=O)c2ccccc2C1=O as the compound, how does the log2 luciferase activity ratio read?
**A.** -0.175 (inactive)

**Q.** With c1ccc(CCN2CCCCCC2)nc1 as the compound, how does the log2 luciferase activity ratio read?
**A.** 0.334 (inactive)

**Q.** Which log2 luciferase activity ratio does the source give for COC(=O)C1=COC(C)C2CN3CCC4(C(=O)Nc5ccccc54)C3CC12 (stereo not given) here?
**A.** 0.122 (inactive)

**Q.** With CC[C@](O)(C(=O)O)c1cc2n(c(=O)c1CO)Cc1cc3ccccc3nc1-2 as the compound, how does the log2 luciferase activity ratio read?
**A.** -0.308 (inactive)

**Q.** Which log2 luciferase activity ratio does the source give for Cc1c2ccncc2c(C)c2c1[nH]c1ccccc12 here?
**A.** -1.19 (active)

**Q.** With CCCCCC(O)C1C(=O)OC(C)C(O)/C=C/C=C/C=C/C=C/C=C(\C)C(O)C(O)C(O)CC(O)CC(O)CC(O)CC(O)CC1O (stereo not given) as the compound, how does the log2 luciferase activity ratio read?
**A.** -0.286 (inactive)

From PubChem BioAssay AID1224817 (Yan Lab, Georgia Cancer Center, Augusta University, 2016)
